Screens: PubChem BioAssay, National Center for Advancing Translational Sciences (NCATS)
Compounds with a hit are over-represented: about 2.9% of the library has one in this group of screens.
Pol beta inh – inhibitors of human DNA polymerase beta; P06746; Pol beta primer extension/strand displacement, fluorescence kinetic; Potency, µM (top dose mostly 114 µM), for the others: at the top dose activity change, negative = inhibition, hits mostly inhibitors; 340,000 tested, 1.3% active; also: potency is read from the fitted curve at half-maximal effect; % is scaled to controls: 0 for no effect and ±100 for the full control effect
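Pol beta (10 nM) was preincubated with compound for 15 min at room temperature. The reaction was then started with 50 nM substrate and read immediately and after a further 10 min at room temperature.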
Pol iota inh – DNA polymerase iota (human) inhibition. Q9UNA4. Pol iota fluorescent replication assay, 10 min. Potency, µM (top dose mostly 115 µM), for the others: at the top dose activity, negative = inhibition, actives largely listed as inhibitors. 390,000 tested, 1% active. AID 588590; also: potency is read from the fitted curve at half-maximal effect
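Fluorescent replication assay read twice, at 0 min and 10 min after adding 50 nM (final) substrate. Enzyme (10 nM) and compounds were first incubated 15 min at room temperature; enzyme-free buffer wells were negative controls.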
ALOX12 inh – ALOX12 (human) lipoxygenase inhibition. P18054. purified 12hLO, xylenol orange hydroperoxide absorbance. Potency, µM (series often up to 108 µM), inactives show at the top dose activity change, negative = inhibition, most hits filed as inhibitors. 580,000 tested, 1.1% active. AID 1671190; also: potency is read from the fitted curve at half-maximal effect; % is scaled to controls: 0 for no effect and ±100 for the full control effect
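Purified human 12hLO at 150 nM in 25 mM Hepes, 0.01% Triton X-100, pH 7.0, preincubated 15 min at room temperature with compound. Reaction started with 40 uM arachidonic acid, 30 min at room temperature. Hydroperoxide measured by Fe-xylenol orange, 573/405 nm absorbance ratio.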
POLH inh – inhibitors of human DNA polymerase eta; recombinant Pol eta, fluorescent DNA replication assay; 390,000 tested, 1.2% active; Q9Y253; Potency, µM (highest dose often 114 µM), inactives show at the top dose activity change, negative = inhibition, actives largely listed as inhibitors; also: potency is read from the fitted curve at half-maximal effect; % is scaled to controls: 0 for no effect and ±100 for the full control effect
Target sequence (Q9Y253 whole entry, looked up): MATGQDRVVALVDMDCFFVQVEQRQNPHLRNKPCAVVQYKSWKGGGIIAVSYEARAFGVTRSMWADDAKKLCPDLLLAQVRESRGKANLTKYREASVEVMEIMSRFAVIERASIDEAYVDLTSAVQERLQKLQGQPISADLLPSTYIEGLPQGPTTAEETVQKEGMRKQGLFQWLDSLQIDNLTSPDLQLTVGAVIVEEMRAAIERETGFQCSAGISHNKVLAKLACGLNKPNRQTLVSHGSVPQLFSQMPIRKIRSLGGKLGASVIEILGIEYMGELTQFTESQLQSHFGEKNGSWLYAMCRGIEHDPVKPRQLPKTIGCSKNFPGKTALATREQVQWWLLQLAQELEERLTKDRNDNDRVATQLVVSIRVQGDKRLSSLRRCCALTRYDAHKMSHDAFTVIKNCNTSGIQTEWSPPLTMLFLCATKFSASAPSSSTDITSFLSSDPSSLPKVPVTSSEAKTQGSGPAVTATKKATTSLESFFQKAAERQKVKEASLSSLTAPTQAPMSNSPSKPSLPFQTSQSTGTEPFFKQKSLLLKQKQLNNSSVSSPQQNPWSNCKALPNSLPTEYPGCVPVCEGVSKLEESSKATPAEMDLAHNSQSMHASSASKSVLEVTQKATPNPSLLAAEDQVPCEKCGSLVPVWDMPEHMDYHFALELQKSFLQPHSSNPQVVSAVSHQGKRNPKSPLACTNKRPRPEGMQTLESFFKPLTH
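Fluorescent replication assay: 50 nM final substrate added after a 15 min room-temperature compound preincubation with 10 nM enzyme. Signal taken at 0 min and again at 10 min.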
Pol kappa inh – DNA polymerase kappa (human) inhibition | Q9UBT6 | purified Pol kappa, fluorescent DNA synthesis assay, 10 min | Potency, µM (highest dose often 107 µM), for inactives: at the highest dose activity, negative = inhibition, actives largely listed as inhibitors | 400,000 tested, 0.53% active | AID 588579; also: potency is read from the fitted curve at half-maximal effect; % is scaled to controls: 0 for no effect and ±100 for the full control effect
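50 nM final substrate added after 15 min RT preincubation of 10 nM Pol kappa with compound; fluorescence read at 0 and 10 min.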
PI5P4Ka inh – inhibitors of human PI5P4K alpha. PI5P4Kalpha enzyme, ADP-Glo luminescence, 60 min; active compounds read low. 330,000 tested, 1.2% active. max response, %. P48426. AID 652105; active = max response of -50% or lower; inconclusive = between -30% and -50%; inactive = -30% or higher; also: value at the top dose of about 77 µM; % is scaled to controls: 0 for no effect and ±100 for the full control effect
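Enzyme plus substrate dispensed, test compounds pinned in, then ATP (5 microM final) added. After 60 min at RT, ADP-Glo reagent 1 for 45 min and reagent 2 for 30 min preceded luminescence imaging.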
Starred values were filed as active, the others as inactive; u = inconclusive; x = not tested or not shown; ! = not active in a repeat; [ ] = another dose, or the depositor's remark. Unless noted, calls follow the shape of the dose curve; as a rule, active = well fitted inhibition curve with a large enough effect; inconclusive = small, poorly fitted or top-dose-only effect, or another doubt; inactive = no such curve, though single readings can be large or run the other way.

SMILES	Pol beta inh	Pol iota inh	ALOX12 inh	POLH inh	Pol kappa inh	PI5P4Ka inh
CC(=O)c1ccc(N2CCC(C)CC2)c(F)c1	47%	-1%	-2%	-7%	11%	5
CSC1=NC(C)(C)C=C(/C=C/c2ccc(Cl)cc2Cl)N1	u	24%	u	-22%	-6%	-4
O=C(CSc1nc(Cl)nc2nc[nH]c12)Nc1cccc(Cl)c1	x	x	3%	x	x	x
CCn1c(SCc2ncc(-c3ccccc3)o2)nnc1-c1ccccc1	x	x	-3%	x	x	x
O=S(=O)(Nc1nc2ccccc2nc1NCc1ccc(Cl)cc1)c1cccs1	x	x	13%	x	x	x
N#Cc1c(-c2ccco2)cc(-c2cccnc2)nc1N	u	u	u	u	-37%	x
CC(=O)N1CCn2c3c(c(=O)c4cc(C)ccc42)CCC31 (configuration not stated)	-3%	22µM*	u	4%	-22%	-1
CC(=O)c1sc(C(=O)O)c(-c2ccco2)c1-c1ccco1	20µM*	u	u	22µM*	45µM*	u
O=C(CCCSc1ccccc1)Nc1nc(-c2ccco2)c(-c2ccco2)s1	u	u	16µM*	u	u	u
COC(=O)c1c(C)sc(-c2c(-c3ccc(F)cc3)[nH]c3[nH]c(=O)[nH]c(=O)c23)c1O	56µM*	u	45µM*	x	u	x
COc1ccc(C=NNC(=S)NC23CC4CC(CC(C4)C2)C3)cc1OC	x	22%	45µM*	u	-16%	29
COc1ccc(CN2CCn3ncc(C(=O)Nc4ccccc4)c3C2=O)cc1	2%	11%	0%	-6%	-5%	-9
O=C(c1cccc2[nH]ccc12)N1CCCC(n2cc(-c3nc(C4CC4)no3)nn2)C1 (configuration not stated)	x	x	13%	x	x	x
C=CCOC(=O)c1[nH]c2c(c1C)C(=O)CC(c1ccco1)C2 (configuration not stated)	13µM*	u	x	25µM*	u	-61*
COCCn1cnc2c(c1=O)c1nc3ccccc3nc1n2/N=C/c1ccco1	26%	12%	u	34%	9%	-2
Cc1n[nH]c(=S)n(NC(=O)CC(=O)Nn2c(=S)[nH]nc(C)c2=O)c1=O	3%	57%	9%	-12%	-5%	10
O=C(CN1C(=O)/C(=C2/SC(=S)N(CCS(=O)(=O)O)C2=O)c2ccccc21)Nc1cccc(Br)c1	x	u	u	u	u	-57*
Cc1ccc2cccc(S(=O)(=O)Nc3ccc4c(c3)OCO4)c2n1	45µM*	u	u	u	-24%	x
COCCn1cc2c3c(cccc31)CN(C(=O)c1cc(F)ccc1Cl)CC2	x	x	25µM*	x	x	x
CSc1ccc(/C=C/C(=O)NCc2ccc(F)cc2)cc1	x	x	51%	x	x	x
COc1cc(C)c(NC(=O)c2ccc3c(c2)NC(=O)CS3)cc1OC	x	x	20µM*	x	x	x
Cc1ccc(S(=O)(=O)Nc2cc(=O)[nH]c(SCC(=O)Nc3cccc(C)c3)n2)cc1	-2%	50µM*	0%	1%	u	-12
O=C(CN1CCOCC1)NNc1c2ccccc2nc2ccccc12	-6%	13%	u	-16%	-25%	-2
COc1cc(-c2noc(-c3ccc(NCc4ccco4)c([N+](=O)[O-])c3)n2)cc(OC)c1OC	-10%	-9%	-11%	-13%	-12%	x
CCCS(=O)(=O)c1ncc(Cl)c(C(=O)N(Cc2ccc(C)cc2)C2CCS(=O)(=O)C2)n1 (configuration not stated)	x	x	-27%	x	x	x
SMILES	Pol beta inh	Pol iota inh	ALOX12 inh	POLH inh	Pol kappa inh	PI5P4Ka inh
O=S1(=O)CCC(n2ncc3c2/C(=C/c2ccccc2)CC3)C1 (configuration not stated)	-22%	60%	u	-8%	-14%	-14
COc1ccc2cc(C(=O)N3CCN(Cc4ccccc4C)CC3)c(C)nc2c1	x	x	7%	x	x	x
O=C(Cn1ncc2c3ccccc3n(Cc3cccc(Cl)c3)c2c1=O)N1CCCCC1	u	-7%	u	-24%	-13%	x
O=C(NS(=O)(=O)c1ccccc1[N+](=O)[O-])c1ccccc1	108%	u	11µM*	-8%	0%	1
CC(C)Cc1ccc(C(C)NC(=O)c2ccc(CS(C)(=O)=O)cc2)cc1 (configuration not stated)	x	x	-3%	x	x	x
COc1cc(/C=C2/C(=O)NN(c3cccc(C)c3)C2=O)ccc1OC(=O)c1ccco1	-24%	u	35µM*	28µM*	-11%	-19
CCn1cc(C(=O)O)c(=O)c2cc(F)c(N3CCN(C(=S)Nc4ccccc4OC)CC3)cc21	0%	-9%	-28%	10%	5%	3
S=c1[nH]nc(-c2cccnc2)n1C1CCCCC1	-2%	-1%	-18%	-12%	-14%	1
COc1cc(S(=O)(=O)O)c(C)cc1N=Nc1c(O)ccc2cc(S(=O)(=O)O)ccc12	x	45µM*	x	x	79µM*	x
COc1cccc2sc(Nc3nc4ccc(NC(C)=O)cc4s3)nc12	u	16µM*	-4%	u	45µM*	0
CCO/C(C)=C1/SC(=S)NC1=O	-24%	114%	0%	-3%	-23%	-63*
C=CCN1CCN(C(c2ccccc2)c2nnnn2CCC(C)C)CC1 (configuration not stated)	3%	u	-29%	2%	-13%	-59*
CCOC(=O)c1c(C)oc2c(F)c(F)c(F)c(F)c2c1=O	-22%	u	u	u	79µM*	-19
Cc1cc(C)n(-c2nc(-c3ccccc3)cc(=O)n2CC(=O)Nc2ccccc2)n1	x	x	-1%	x	x	x
Cc1ncc(CO)c(/C=N/NC(=S)Nc2ccc(Cl)c(Cl)c2)c1O	19%	-18%	45µM*	-8%	0%	-15
CC(C)Oc1ccc(OCCn2c(=S)[nH]c3c(N)ncnc32)cc1	20%	-11%	45µM*	-8%	-7%	-5
O=c1c(-c2cc(F)cc(F)c2)nc2cnc(N3CCNCC3)nc2n1Cc1cccs1	x	x	u	x	28µM*	x
C/C(=N\NC(=O)c1ccc(Br)cc1)c1cccc(NC(=O)c2cccnc2)c1	12%	39%	-4%	-16%	-9%	3
COc1ccc(-c2nnc(SCC(=O)N(C)Cc3ccccc3)o2)cc1OC	-7%	60%	-5%	79µM*	-4%	x
OCCCNC(=S)Nc1ccc(Cl)cc1	x	x	50µM*	x	x	x
Cc1c(Cl)cccc1NC(=O)Nc1cc2c(cc1Oc1ccccc1)n(C)c(=O)n2C	x	x	-34%	x	x	x
CC(=O)Nc1ccc(-c2csc(NC(=O)c3nn(C(C)C)c(=O)c4ccccc34)n2)cc1	x	x	-3%	x	x	x
Cc1nc2cc(NC(C)C(=O)Nc3c(C)cccc3C)ccc2o1 (configuration not stated)	x	x	1%	x	x	x
